Source: PubChem
Gal4-VP16 FLuc: VP16 counterscreen qHTS for inhibitors of ROR gamma transcriptional activity. Drosophila S2 Gal4-VP16 UAS-luciferase, luminescence, 20 h. Potency, µM (highest dose often 53.6 µM), without a hit: at the top dose activity, negative = inhibition, most hits filed as inhibitors. 310,000 tested, 3.5% active. AID 2546, 2010;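 also: Gal4-VP16 expression switched on by copper sulfate through the metallothionein promoter; nearly all actives have a fitted effect of over 50% in size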
RORg inh: qHTS for inhibitors of ROR gamma transcriptional activity. 310,000 tested, 5.4% active. Potency, µM (titrated, usually from 53.6 µM), without a hit: at the top dose activity change, negative = inhibition, actives largely listed as inhibitors. Drosophila S2 Gal4-RORgamma UAS-luciferase reporter, 20 h; also: nearly all actives have a fitted effect of over 60% in size
Target sequence (P51450 whole entry, looked up, the tested form may be a part): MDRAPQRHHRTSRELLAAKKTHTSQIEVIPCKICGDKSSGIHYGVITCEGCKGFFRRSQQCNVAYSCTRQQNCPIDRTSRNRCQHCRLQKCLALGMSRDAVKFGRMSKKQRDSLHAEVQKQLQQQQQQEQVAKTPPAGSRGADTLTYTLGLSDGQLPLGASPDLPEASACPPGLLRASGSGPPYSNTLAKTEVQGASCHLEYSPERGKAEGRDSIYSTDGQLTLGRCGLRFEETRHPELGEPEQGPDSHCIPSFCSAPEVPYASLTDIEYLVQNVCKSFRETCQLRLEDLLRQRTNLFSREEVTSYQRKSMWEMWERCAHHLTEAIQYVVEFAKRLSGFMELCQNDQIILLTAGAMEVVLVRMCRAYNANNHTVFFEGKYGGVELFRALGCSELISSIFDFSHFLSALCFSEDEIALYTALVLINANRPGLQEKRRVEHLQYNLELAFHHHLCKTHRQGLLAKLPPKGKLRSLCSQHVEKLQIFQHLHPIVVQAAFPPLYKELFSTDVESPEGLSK
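Read-out: Photinus luciferase luminescence; inhibitors lower reporter signal. Insect Schneider cells with Gal4-ROR gamma fusion under metallothionein promoter, UAS reporter; 700 uM final copper sulfate induction, 20 hr, ambient temperature.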
Luc counter: Counterscreen for Luciferase (Kinase-Glo TM) Inhibition; Luciferin 4-monooxygenase (Photuris pensylvanica), Q27757; Kinase-Glo luciferase, ATP luminescence, 8 min; Potency, µM (titrated, usually from 38.3 µM), for the others: top-dose activity change, negative = inhibition, actives largely listed as inhibitors; 200,000 tested, 0.28% active; also: nearly all actives have a fitted effect of over 60% in size
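Recombinant Kinase-Glo luciferase, 10 uM ATP (linear range), luciferin; imidazole pH 7.2 / KCl / MgCl2 / Tween / BSA buffer; 8 min RT; luminescence.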
Numbers without * were called inactive; ? = inconclusive; nt = not tested or not shown; [ ] = dose if it differs, or a comment. The list is not random: actives were taken first. Their share in the collection is about 6.2%. Calls follow the shape of the dose curve; as a rule, active = well fitted curve in the direction sought with a large enough effect; inconclusive = small, poorly fitted or top-dose-only effect, or another doubt; inactive = no such curve, though single readings can be large; an effect the other way counts as inactive or inconclusive. % is scaled to controls: 0 for no effect and ±100 for the full control effect; potency is read from the fitted curve at half-maximal effect.

SMILES	Gal4-VP16 FLuc	RORg inh	Luc counter
Cc1cccc(-c2nnc(SCC#N)n2Cc2ccccc2)c1	-4%	2%	18%
COc1ccc(-c2nnc3n2N=C(c2ccc(OC)cc2OC)CS3)cc1	-12%	?	nt
CCCN(CCC)S(=O)(=O)c1ccc(C(=O)NNc2nc(-c3ccccc3)c3cc(Br)ccc3n2)cc1	-1%	?	1%
Brc1ccc(-c2nnc(-c3cccc(Br)c3)o2)cc1	-21%	22%	-4%
O=C(Oc1ccccc1)N1CCC2(CC1)CN(c1ccccc1)C2	-17%	41%	-2%
CCCC(=O)Nc1cc(OC)c(C(=O)OC)cc1Cl	2%	-4%	2%
Cc1[nH]c(=O)[nH]c(=O)c1S(=O)(=O)Nc1ccc(Br)cc1F	-1%	-1%	nt
CC(NC(=O)COc1ccccc1Cl)c1ccccc1 (stereo not given)	5%	5%	nt
CC(NC(=O)c1c(O)c2ccccc2n(C)c1=O)c1ccccc1 (stereo not given)	?	-20%	nt
C[C@H](NC(=O)c1nc[nH]c1C(=O)N[C@@H](Cc1ccccc1)C(=O)OCc1ccccc1)c1ccccc1	7.9µM*	4.5µM*	nt
COc1ccc(C(=O)CC(=O)C(=O)Nc2cccc(C(C)=O)c2)cc1	5%	-22%	nt
COc1ccccc1CN1CC(C(=O)NCc2cc(C(C)C)no2)CCC1=O (stereo not given)	-13%	-2%	nt
CCCCCC(=O)NC(=S)Nc1ccccc1C(=O)OC	?	14µM*	-2%
CCCc1nc([N+](=O)[O-])c(S(=O)(=O)c2ccccc2)n1CC(C)C	?	?	5%
Cc1nnc(NC(=O)c2ccc3ccccc3n2)s1	7.1µM*	2.8µM*	nt
O=C(NCCCO)c1ccc(CSc2nc3ccccc3c(=O)[nH]2)cc1	4%	17%	nt
O=C(NC1=NCCS1)c1ccc(Cl)c(S(=O)(=O)N2CCCC2)c1	12%	-5%	nt
CC(C)(C)OC(=O)NCCCC[C@H](NC(=O)c1nc[nH]c1C(=O)NC(c1ccccc1)c1ccccc1)C(=O)OC(C)(C)C	?	10µM*	nt
COc1ccc(-n2c(=S)[nH]c3cc(C(=O)Nc4ccccc4OC)ccc3c2=O)cc1	?	1.6µM*	5%
Cc1onc(-c2ccccc2Cl)c1-c1nc(-c2ccccn2)no1	-5%	-30%	-3%
CCCCCC(=O)Nc1ncc2c(n1)CC(c1cccs1)CC2=O (stereo not given)	9%	-5%	nt
CN(C)c1ccc(C=Nc2ccc(N(C)C)cc2)cc1	?	?	-10%
N#Cc1ccc(-c2csc(NNC(=O)c3ccccc3)n2)cc1	?	11µM*	0%
Cc1ccc(OCC(=O)N/N=C/c2cn(C)c3ccccc23)cc1	-4%	-39%	nt
CCN(CC)CCNC(=O)C12CC3CC(CC(C3)C1)C2	2%	9%	-2%
SMILES	Gal4-VP16 FLuc	RORg inh	Luc counter
CC(C)CCOc1ccc(/C=N/N2C(=O)CSC2=S)cc1	?	4.5µM*	nt
CC(C)CNC(=O)CN(c1ccccc1)S(=O)(=O)c1ccccc1[N+](=O)[O-]	-7%	-20%	nt
Cc1cc(OCC(=O)N(Cc2ccccc2)C2CCS(=O)(=O)C2)ccc1Cl (stereo not given)	2%	22%	nt
COC(=O)[C@@H]1CCCN1C(=O)[C@@H](C)CO	-10%[10 µM]	0%[10 µM]	nt
CCC(=O)Nc1ccc2oc(-c3cccc(C)c3)nc2c1	2.2µM*	0.79µM*	-11%
CS(=O)c1ccccc1O (stereo not given)	-4%	11µM*	6%
COc1cccc2c(=O)cc(C)n(CC(=O)Nc3cccc(C)c3)c12	11µM*	?	0%
CCCCn1c(-c2csc(CCC)c2)n[nH]c1=S	1%	36%	-6%
CN(Cc1ccco1)S(=O)(=O)c1ccc(CN2C(=O)c3cccnc3C2=O)s1	2%	-17%	nt
CC(C)C(=O)OC/C(O)=C(\C#N)c1nc2ccccc2[nH]1	10µM*	6.3µM*	0%
CO/N=C/C1C(=O)NN=C1c1ccccc1 (stereo not given)	-7%	10%	-1%
Cc1ccc(/C=N/NC(=O)c2nnn(-c3nonc3N)c2CSc2ccccc2)o1	11µM*	7.1µM*	nt
Cc1oc(=O)c(NC(=O)c2ccccc2)cc1C(=O)c1ccccc1	13µM*	?	-1%
O=C(C1CCC(CNS(=O)(=O)c2cccc3nsnc23)CC1)N1CCN(c2ccccn2)CC1 (stereo not given)	2%	36%	-3%
COc1cccc(C(=O)Nc2cccc(NC(=O)c3ccccc3Cl)c2)c1	1%	?	nt
Cc1ccc(/C=C2/Sc3ccccc3N(CC(=O)NCCCOC(C)C)C2=O)cc1	-14%	42%	-3%
CC(C)C[C@H](NC(=O)[C@H](CC(C)C)NC(=O)[C@H](Cc1ccccc1)NC(=O)[C@@H](N)CO)C(=O)N[C@@H](CCCNC(=N)N)C(=O)N[C@@H](CC(N)=O)C(=O)N1CCC[C@H]1C(=O)N[C@@H](CC(N)=O)C(=O)N[C@@H](CC(=O)O)C(=O)N[C@@H](CCCCN)C(=O)N[C@@H](Cc1ccc(O)cc1)C(=O)N[C@@H](CCC(=O)O)C(=O)N1CCC[C@H]1C(=O)N[C@@H](Cc1ccccc1)C(=O)O	-4%	13%	nt
O=C([O-])[C@@H]1[O][Sb+]([O][Sb+]2[O][C@H]([C@H](O)CO)[C@H](O)[C@H](C(=O)[O-])[O]2)[O][C@H]([C@H](O)CO)[C@@H]1O	-4%	1%	nt
